Screening data (PubChem)
This is a sample that favours compounds with a hit; in the whole collection about 0.93% have one here.
CDC25B-CDK2 inh – human CDC25B-CDK2/CyclinA binding inhibition. P30305+P24941. HTRF CDC25B-CDK2/CyclinA binding, anti-His/anti-Flag; active compounds read high. z-score (test concentration not listed). 94,000 compounds, 0.72% hits; in the data active = z-score above about 3.2
TAR Tat displ – HIV-1 TAR-Tat binding disruption; HIV-1 TAR RNA, Tat peptide displacement FRET; active compounds read high; z-score (concentration not given with the values); 100,000 compounds, 0.6% hits; active = z-score of 3 or more in at least 2 runs
Hits are given with their value.

What do the screens show for `O=C(Cn1ncc2c3ccccc3n(Cc3ccccc3F)c2c1=O)NCc1ccccn1`?
CDC25B-CDK2 inh: inactive; TAR Tat displ: inactive

Results for CC(C)CC(=O)N[C@H](C(=O)N[C@H](C(=O)N[C@@H](CC(C)C)[C@@H](O)CC(=O)N[C@@H](C)C(=O)N[C@@H](CC(C)C)[C@@H](O)CC(=O)O)C(C)C)C(C)C ?
TAR Tat displ: 19

How did COc1ccc2ccccc2c1C1CC(=O)N2CN(c3ccccc3)CSC2=C1C#N (stereo not drawn) do in these assays?
CDC25B-CDK2 inh: 4.8; TAR Tat displ: inactive

How did O=C(O)c1nc(Nc2ccc(F)cc2)c2ccccc2n1 do in these assays?
CDC25B-CDK2 inh: inactive; TAR Tat displ: inactive

Results for COc1nc2ccc(C)cc2cc1-c1noc(-c2cccnc2)n1 ?
CDC25B-CDK2 inh: inactive; TAR Tat displ: 3.63

Results for COc1ccc(-c2nc3ccc(Br)cc3c(=O)o2)c(OC)c1 ?
CDC25B-CDK2 inh: inactive

Results for CS(=O)(=O)N1CCN(c2ccc(NC(=O)CN3C(=O)c4ccccc4S3(=O)=O)cc2)CC1 ?
CDC25B-CDK2 inh: inactive; TAR Tat displ: inactive

How did COc1ccccc1-n1cnc2cc(NCc3ccco3)ccc21 do in these assays?
CDC25B-CDK2 inh: inactive; TAR Tat displ: inactive

How did CCN(CC)C(=O)c1c(NC(=O)c2ccco2)sc2c1CCC(C)C2 (stereo not drawn) do in these assays?
CDC25B-CDK2 inh: inactive

What do the screens show for `Cc1ccsc1CCNS(=O)(=O)c1c(C(=O)N2CCCCC2)c(C)n(C)c1C`?
TAR Tat displ: inactive

Results for COc1ccccc1N1CCN(S(=O)(=O)c2cc(N3C(=O)CCS3(=O)=O)ccc2OC)CC1 ?
CDC25B-CDK2 inh: inactive; TAR Tat displ: inactive

Results for O=C(O)Cn1cnc2c([nH]c3ccc(F)cc32)c1=O ?
CDC25B-CDK2 inh: inactive; TAR Tat displ: inactive

How did COc1cc2nc(Nc3ccc(C)c(Cl)c3)nc(N)c2cc1OC do in these assays?
CDC25B-CDK2 inh: inactive; TAR Tat displ: inactive

How did CC(C)CNc1cc(N2CCOCC2)c2noc3c2c1C(=O)c1ccccc1-3 do in these assays?
CDC25B-CDK2 inh: 9.2; TAR Tat displ: inactive

What do the screens show for `CC1CC(C)CN(C(=O)CCS(=O)(=O)c2ccc3c(c2)n(C)c(=O)c(=O)n3C)C1` (stereo not drawn)?
CDC25B-CDK2 inh: inactive; TAR Tat displ: inactive

What do the screens show for `O=C(Nc1nccs1)c1csnn1`?
CDC25B-CDK2 inh: inactive; TAR Tat displ: inactive

What do the screens show for `COc1ccc(N2CSC3=C(C#N)C(c4c(OC)ccc5ccccc45)CC(=O)N3C2)c(OC)c1` (stereo not drawn)?
CDC25B-CDK2 inh: 3.8; TAR Tat displ: inactive

Results for CSc1cccc(NC(=O)CCS(=O)(=O)c2ccc3c(c2)CCN3C(=O)C2CC2)c1 ?
TAR Tat displ: inactive

What do the screens show for `Cc1ccc(S(=O)(=O)Nc2cc(Sc3nc(C)cc(C)n3)c(O)c3ccccc23)cc1`?
CDC25B-CDK2 inh: inactive

What do the screens show for `N#CC1=C2SCN(Cc3ccco3)CN2C(=O)CC1c1cccc(F)c1` (stereo not drawn)?
CDC25B-CDK2 inh: inactive; TAR Tat displ: inactive

What do the screens show for `O=C(NCc1ccccn1)c1ccc(NC2=NC3CS(=O)(=O)CC3S2)cc1` (stereo not drawn)?
TAR Tat displ: inactive

What do the screens show for `CCc1ccccc1N1CSC2=C(C#N)C(c3cccs3)CC(=O)N2C1` (stereo not drawn)?
CDC25B-CDK2 inh: 6.73; TAR Tat displ: inactive

What do the screens show for `Cc1ccc(CNC(=O)Cn2ncn3c(c(-n4cccc4)c4c5c(sc43)CCCC5)c2=O)cc1`?
CDC25B-CDK2 inh: inactive; TAR Tat displ: 11.7

Results for CN(C)CCNc1cc(N2CCCCC2)c2noc3c2c1C(=O)c1ccccc1-3 ?
CDC25B-CDK2 inh: 6.2; TAR Tat displ: 17

How did Cc1ccccc1C(=O)Nc1nc(SCc2ccc(Cl)cc2)n[nH]1 do in these assays?
CDC25B-CDK2 inh: inactive

Results for O=C(Nc1ccc2c(c1)C(=O)c1ccccc1C2=O)c1ccccc1 ?
CDC25B-CDK2 inh: inactive

What do the screens show for `N[C@@H](Cc1ccc([N+](=O)[O-])cc1)C(=O)O`?
CDC25B-CDK2 inh: inactive

Results for Nc1ccc(C(=O)O)cc1 ?
TAR Tat displ: inactive

Results for Cc1ccc(-c2ccc(=O)n(Cc3ccc(Cl)cc3)n2)cc1S(=O)(=O)N1CCOCC1 ?
CDC25B-CDK2 inh: inactive; TAR Tat displ: inactive

What do the screens show for `CC1CC(C)CN(C(=O)CSC2=Nc3ccccc3C3=NC(Cc4c[nH]c5ccccc45)C(=O)N23)C1` (stereo not drawn)?
TAR Tat displ: 5.4

What do the screens show for `O=C(C1CCCN(S(=O)(=O)N2CCCCC2)C1)N1CCN(c2ccccc2)CC1` (stereo not drawn)?
TAR Tat displ: 15

How did O=c1[nH]c2ccc(NCc3ccccn3)cc2[nH]1 do in these assays?
CDC25B-CDK2 inh: 13; TAR Tat displ: inactive

How did O=C(CS(=O)(=O)c1ccc2c(c1)S(=O)(=O)N=CN2)Nc1ccccc1Br do in these assays?
TAR Tat displ: inactive

How did COc1cc(Br)c(CC2c3cc(OC)c(OC)cc3CCN2C)cc1OC (stereo not drawn) do in these assays?
TAR Tat displ: inactive

What do the screens show for `C[C@H](Cc1ccc(O)c(O)c1)[C@@H](C)Cc1ccc(O)c(O)c1`?
CDC25B-CDK2 inh: inactive

Results for Cc1nc2c(C(=O)O)cnn2c(C)c1Cc1ccc(Cl)cc1 ?
TAR Tat displ: inactive

How did Nc1ccc2nc(CCC(=O)O)[nH]c2c1 do in these assays?
CDC25B-CDK2 inh: 19; TAR Tat displ: inactive

What do the screens show for `O=C(C1CCCC1)N1CCN(Cc2noc3ccccc23)CC1`?
TAR Tat displ: inactive

What do the screens show for `O=C1c2ccccc2-c2onc3c(N4CCOCC4)cc(Nc4ccc5c(c4)OCO5)c1c23`?
CDC25B-CDK2 inh: inactive; TAR Tat displ: inactive

How did O=C1CC(c2ccc(Br)cc2)C2=C(CC(c3ccccc3Cl)CC2=O)N1 (stereo not drawn) do in these assays?
CDC25B-CDK2 inh: inactive; TAR Tat displ: inactive

How did O=C1CC(=O)Nc2cc(S(=O)(=O)Nc3ccc(F)cc3)ccc2N1 do in these assays?
CDC25B-CDK2 inh: inactive; TAR Tat displ: inactive

How did Cc1ccc2c(=O)c(C(=O)O)c[nH]c2n1 do in these assays?
CDC25B-CDK2 inh: inactive; TAR Tat displ: 19.6

Results for Cc1ccc(-c2ccccc2)n1-c1cccnc1 ?
CDC25B-CDK2 inh: 17; TAR Tat displ: inactive

How did C(=C\c1nn2c(-c3ccncc3)nnc2s1)/c1ccco1 do in these assays?
CDC25B-CDK2 inh: inactive; TAR Tat displ: 25.6

How did COc1ccc(-c2nc(SCc3cc(=O)c4cccc(Cl)c4[nH]3)n[nH]2)cc1 do in these assays?
TAR Tat displ: 6.8

Results for Cn1c(=O)c(C(=O)O)nc2ccccc21 ?
CDC25B-CDK2 inh: inactive; TAR Tat displ: inactive

Results for CSc1nc2nn(C)nc2c(=O)[nH]1 ?
CDC25B-CDK2 inh: inactive

Results for Cc1ccc(S(=O)(=O)c2c(N)n(CCO)c3nc4ccccc4nc23)cc1 ?
CDC25B-CDK2 inh: 18

How did Nc1ccc(O)c(C(=O)O)c1 do in these assays?
TAR Tat displ: 21

Results for c1ccc(-c2c3ssnc-3c3ccccc23)cc1 ?
CDC25B-CDK2 inh: 16.8

What do the screens show for `Oc1ccccc1Nc1nc(NCc2ccco2)c2ccccc2n1`?
CDC25B-CDK2 inh: inactive; TAR Tat displ: inactive

What do the screens show for `Cc1c(CCOC(=O)C2C3CC4CC(C3)CC2C4)sc[n+]1CC(=O)c1ccc(Br)cc1` (stereo not drawn)?
CDC25B-CDK2 inh: 9.1

What do the screens show for `Oc1c(Cl)cc(Cl)cc1C=Nc1cccnc1`?
CDC25B-CDK2 inh: inactive

How did CCOc1cc(C2CC(=O)N3CN(Cc4ccco4)CSC3=C2C#N)ccc1O (stereo not drawn) do in these assays?
CDC25B-CDK2 inh: inactive; TAR Tat displ: inactive

Results for O[C@H]1C=C2CCN3Cc4cc5c(cc4C(C23)[C@@H]1O)OCO5 (stereo partly drawn) ?
TAR Tat displ: 20
